Laboratory results taken from PubChem BioAssay (NCI).
Compounds without any hit were thinned out: in the full panel of roughly 83,000, 20% have a hit.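 Activity criterion: percent growth below 10, measured after cells in 96-well plates were exposed to a single compound concentration for 48 hours.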 A number with no mark means an inactive call. Activity calls are given as the source filed them.

Tests used:
Assay in all cases: NCI-60 one-dose screen, 48 h (100 = growth as untreated, 0 = no growth, -100 = all killed)
Details in all cases: 10 µM unless noted
EKVX NSCLC = system: EKVX NSCLC
SN12C renal = system: SN12C renal
UO-31 renal = system: UO-31 renal
TK-10 renal = system: TK-10 renal
ACHN renal = system: ACHN renal
CAKI-1 renal = system: CAKI-1 renal
A498 renal = system: A498 renal
CCRF-CEM leukemia = system: CCRF-CEM leukemia
MOLT-4 leukemia = system: MOLT-4 leukemia
SR leukemia = system: SR leukemia

| Structure (SMILES) | growth (EKVX NSCLC) | growth (SN12C renal) | growth (UO-31 renal) | growth (TK-10 renal) | growth (ACHN renal) | growth (CAKI-1 renal) | growth (A498 renal) | growth (CCRF-CEM leukemia) | growth (MOLT-4 leukemia) | growth (SR leukemia) |
| --- | --- | --- | --- | --- | --- | --- | --- | --- | --- | --- |
| Nc1ccc(-c2ccc(-c3ccccc3N)c3[nH]c4ccccc4c23)cc1 | 34.9% | 32.7% | 22.5% | 23.8% | 32.1% | 25.4% | 20.6% | 13% | 22% | 19.6% |
| COc1cc(/C=C/C(=O)N2c3ccccc3CC2C)c(OC)c2c1OCO2 (configuration not stated) | 87.7% | 97.1% | 77.9% | 96% | 95.7% | 101% | 69.1% | 94.6% | 84.6% | 102% |
| O=C(Nc1ccc(Br)cc1F)c1cc(F)ccc1O | 7.73% (active) | 3.29% (active) | 6.93% (active) | 3.6% (active) | 1.78% (active) | -16.7% (active) | -68.8% (active) | 7.49% (active) | 0.344% (active) |  |
| Nc1no[n+]([O-])c1-c1nnc2c(n1)-c1ccccc1C2=O | 63.8% | 15.6% | 37% | 151% | 16% | 72.4% | 91% | 35.5% | 5.49% (active) | 3.68% (active) |
| COc1ccc(C2Nc3nc(OC)n(C)c(=O)c3N=C3c4ccccc4C(=O)C32)cc1 (configuration not stated) | 81.9% | 86.6% | 94.2% | 124% | 85.3% | 54.4% | 105% | 87.9% | 77.3% |  |
| COc1cc(C2C(C#N)=C(N)OC3=C2C(=O)c2ccccc2C3=O)cc(OC)c1O (configuration not stated) | 78.9% | 47.5% | 36% | 70.1% | 41.2% | 38.8% | -8.45% (active) | 106% | 105% | 38.1% |
| CC(=S)NC(=O)C(=O)/C=C1/NC(=O)C(=O)S1 | 100% | 99.1% | 79.5% | 110% | 99.1% | 93.8% | 103% | 107% | 112% | 107% |
| Cc1c(C(=O)OCCO)cc(-c2ccc(Cl)cc2)n1-c1ccc(Cl)cc1Cl | 63.8% | 61.1% | 69.4% | 101% | 71.4% | 63.6% | 77.3% | 65.4% | 49.8% |  |
| COc1ccc(C2C3=C(COC3=O)N(CCO)c3cc4c(cc32)CCC4)cc1OC (configuration not stated) | 23.3% | 38.8% | 42% | 14.1% | 47.6% | 8.75% (active) | 29% | 18.6% | 24% | 25% |
| O=c1oc2ccc(I)cc2c(=O)n1-c1ccc(Br)cc1F | 7.21% (active) | 0.636% (active) | 5.6% (active) | 0.987% (active) | 1.01% (active) | -17.8% (active) | -62.2% (active) | 8.26% (active) | 3.69% (active) |  |
| O=c1oc2ccc(Cl)cc2c(=O)n1-c1ccc(F)cc1F | 36.2% | 4.19% (active) | -1.33% (active) | 21% | 4.18% (active) | -14% (active) | -35.4% (active) | 13.7% | 9.73% (active) |  |
| O=c1oc2ccc(Br)cc2c(=O)n1-c1ccc(Cl)cc1F | 9.06% (active) | 1.42% (active) | 7.61% (active) | 7.09% (active) | 2.66% (active) | -18.1% (active) | -69.8% (active) | 6.89% (active) | -8.39% (active) |  |
| COc1ccc(N2C(=O)CC(c3cc(OC)c(OC)c(OC)c3)C3C2=NC(=O)N3C)cc1 (configuration not stated) | 102% | 102% | 89.9% | 103% | 106% | 95.1% | 102% | 109% | 114% | 126% |
| CN1C(=O)N(C)C2(c3ccccc3)OC(=S)NC12c1ccccc1 (configuration not stated) | 90.8% | 107% | 89% | 102% | 95.7% | 84.7% | 105% | 114% | 103% | 105% |
| COc1ccc(C2=NN(/C=C3\SC(=O)NC3=Nc3ccc(F)cc3)C(c3ccc(F)cc3)C2)cc1 (configuration not stated) | 82.2% | 98.3% | 73.4% | 87.9% | 93.7% | 89.1% | 93.8% | 102% | 98.4% | 106% |
| COc1cc([C@@H]2NC(=O)NC(C)=C2C(=O)Nc2nc(-c3ccc(Cl)cc3)cs2)ccc1O | 91.1% | 97.4% | 69% | 103% | 98.3% | 83% | 102% | 132% | 100% | 106% |
| Cc1cc2c(c(C)c1Cl)C(=O)/C(=C/c1cccc([N+](=O)[O-])c1)O2 | 98.3% | 96.9% | 96.2% | 129% | 107% | 91.6% | 95.6% | 102% | 90.5% | 85.5% |
| O=c1oc2ccc(F)cc2c(=O)n1-c1ccc(I)cc1F | 9.58% (active) | -3.72% (active) | 2.62% (active) | 0.748% (active) | 1.58% (active) | -19.2% (active) | -61.4% (active) | 12% | -0.279% (active) |  |
| COc1cc(/C=C/C(=O)c2ccc(Nc3nc(NCCO)nc(N4CCOCC4)n3)cc2)cc(OC)c1OC | 21.7% | 16.3% | 25.4% | 35.3% | 23.3% | 23.6% | 2.25% (active) | 3.64% (active) | 0.216% (active) | 17.4% |
| O=c1oc2ccc(F)cc2c(=O)n1-c1ccc(Cl)cc1F | 9.11% (active) | 1.59% (active) | 1.41% (active) | 5.92% (active) | 1.55% (active) | -21.5% (active) | -51% (active) | 12.7% | -5.46% (active) |  |
| COc1cc(C2C(C#N)=C(N)OC3=C2C(=O)c2ccccc2C3=O)cc(OC)c1OC (configuration not stated) | 52.4% | 39.2% | 41.2% | 63.9% | 37.3% | 40.9% | -0.0439% (active) | 55.6% | 87.1% | 31.6% |
| COc1ccc(-c2cn[nH]c2-c2ccc(OC)c(O)c2)cc1 | 84.9% | 91.3% | 85.1% | 88.6% | 92.2% | 75% | 59% | 71.9% | 67.4% | 33.7% |
| O=C(Cn1cc(COc2ncnc3c2cnn3-c2ccccc2)nn1)Nc1ccccn1 | 86.2% | 94.6% | 62.7% | 115% | 91.1% | 86.6% | 78.7% | 96.7% | 89.9% | 101% |
| O=C(Nc1ccc(Cl)cc1F)c1cc(I)ccc1O | 77% | 29.5% | 34% | 15.8% | 34.3% | 22.8% | -28.2% (active) | 29.9% | 31.7% |  |
| CCOC(=O)c1c(C=O)nc2ccccc2c1/C=C/c1ccc(Cl)cc1 | 81.6% | 96.7% | 72.7% | 122% | 89.1% | 89.6% | 103% | 76.6% | 78.9% |  |
| O=C1c2ccccc2C(=O)c2c1ccc1[nH]c(CCl)nc21 | 72.5% | -1.77% (active) | 22.7% | 30.9% | 10.7% | 7.26% (active) | 16.3% | -12.5% (active) | -2.42% (active) |  |
| CN1CCN(Cc2ccc(C(=O)Nc3cncc(C#Cc4cnc(N)c5ccccc45)c3)cc2C(F)(F)F)CC1 | -8.85% (active) | -81.7% (active) | -90.7% (active) | -70.1% (active) | -76.1% (active) | -91.4% (active) | -62.9% (active) | 0.702% (active) | -30% (active) |  |
| O=c1oc2ccc(Cl)cc2c(=O)n1-c1cc(C(F)(F)F)cc(C(F)(F)F)c1 | 5.27% (active) | 1.28% (active) | 6.17% (active) | 0.337% (active) | 3.99% (active) | -24.7% (active) | -68.8% (active) | 5.13% (active) | -16.9% (active) |  |
